Results from PubChem BioAssay (EPA / NIEHS).
Where “and” joins values, the source holds several entries; their conditions need not be identical. Equal entries are not always repeated. Records with an inconclusive call do not appear. The source holds several records for some structures; these can differ, active in one and inactive in another. Calls of active or inactive are those of the source. Rule for the calls: active = hit-call score of the fitted dose curve at least 0.9, where 1 is the maximum; inconclusive = response in the unintended direction; inactive = score below 0.9.

Tests used:
[1] = target: Retinoic acid receptor alpha (Homo sapiens) (UniProt P10276); assay: NVS_NR_hRARa_Agonist: NovaScreen (NVS) Nuclear Receptor Binding Assay for human Retinoic Acid Alpha Receptor Agonism (RAR) (AID 2283361)
Retinoic acid receptor alpha (Homo sapiens), sequence (P10276 whole entry, looked up): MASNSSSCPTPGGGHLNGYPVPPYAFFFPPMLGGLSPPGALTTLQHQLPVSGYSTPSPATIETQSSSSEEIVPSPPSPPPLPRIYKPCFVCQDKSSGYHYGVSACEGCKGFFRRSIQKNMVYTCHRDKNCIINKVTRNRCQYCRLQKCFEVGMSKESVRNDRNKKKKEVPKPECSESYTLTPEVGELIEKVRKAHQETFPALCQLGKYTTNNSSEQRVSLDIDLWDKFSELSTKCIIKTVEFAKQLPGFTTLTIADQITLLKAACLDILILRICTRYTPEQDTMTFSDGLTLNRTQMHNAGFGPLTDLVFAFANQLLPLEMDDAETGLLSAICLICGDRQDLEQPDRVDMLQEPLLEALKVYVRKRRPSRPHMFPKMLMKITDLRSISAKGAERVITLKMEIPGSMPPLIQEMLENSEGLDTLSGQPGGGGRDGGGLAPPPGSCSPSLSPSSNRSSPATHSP
Summary of the method: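 Cell-free TR-FRET binding read-out with extracted human RARα protein, read 2 h after compound addition. Gain of signal scored against DMSO baseline. Primary screen at a single 25 uM in duplicate; actives then retested in concentration series.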

[2] = target: Nuclear receptor subfamily 1 group I member 2 (Homo sapiens) (UniProt O75469); assay: NVS_NR_hPXR: NovaScreen (NVS) Nuclear Receptor Binding Assay for human Pregnane X Receptor (PXR) (AID 2283365);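 note: a drop in FRET signal versus DMSO baseline means the compound binds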
Nuclear receptor subfamily 1 group I member 2 (Homo sapiens), sequence (O75469 whole entry, looked up): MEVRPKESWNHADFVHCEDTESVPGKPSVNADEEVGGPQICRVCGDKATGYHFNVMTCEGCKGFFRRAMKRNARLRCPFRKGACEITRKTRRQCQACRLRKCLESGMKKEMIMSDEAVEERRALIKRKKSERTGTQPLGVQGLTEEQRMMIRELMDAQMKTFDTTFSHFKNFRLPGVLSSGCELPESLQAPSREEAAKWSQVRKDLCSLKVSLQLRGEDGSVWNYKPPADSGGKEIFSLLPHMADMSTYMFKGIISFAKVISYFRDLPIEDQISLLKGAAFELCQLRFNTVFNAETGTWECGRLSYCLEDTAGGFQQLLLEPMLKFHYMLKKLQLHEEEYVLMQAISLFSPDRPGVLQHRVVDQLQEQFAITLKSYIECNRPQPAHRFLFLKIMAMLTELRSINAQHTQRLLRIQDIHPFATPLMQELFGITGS
Summary of the method: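 Read-out: TR-FRET, human PXR, 2 h post-dosing, cell-free. Loss of signal vs DMSO taken as binding activity; 25 uM primary, concentration series secondary.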

[3] = target: guinea pig Sigma Receptor, Non-selective Binding, SIGMAR1 (gene 100135589) (UniProt Q60492); assay: NVS_OR_gSIGMA_NonSelective: NovaScreen (NVS) Nuclear Receptor Binding Assay for guinea pig Sigma Receptor, Non-selective Binding (AID 2283367)
guinea pig Sigma Receptor, Non-selective Binding, SIGMAR1 (gene 100135589), sequence (Q60492 whole entry, looked up): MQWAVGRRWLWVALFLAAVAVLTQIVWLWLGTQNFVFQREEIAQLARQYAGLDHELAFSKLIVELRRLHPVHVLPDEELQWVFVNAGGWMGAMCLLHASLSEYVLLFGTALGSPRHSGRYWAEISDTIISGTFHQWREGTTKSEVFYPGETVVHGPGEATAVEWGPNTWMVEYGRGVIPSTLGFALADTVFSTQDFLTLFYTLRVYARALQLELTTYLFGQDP
Summary of the method: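 Guinea pig brain membranes, cell-free radioligand binding; read 1 h after dosing by filter-based scintillation counting. Loss of signal vs DMSO baseline taken as displacement. Primary screen single concentration 25 uM in duplicate; actives retested in concentration series.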

[4] = target: human Thyroid Receptor Alpha (TRa), THRA (gene 7067) (UniProt P10827); assay: NVS_NR_hTRa_Antagonist: NovaScreen (NVS) Nuclear Receptor Binding Assay for human Thyroid Receptor Alpha Antagonism (TRa) (AID 2283362)
human Thyroid Receptor Alpha (TRa), THRA (gene 7067), sequence (P10827 whole entry, looked up): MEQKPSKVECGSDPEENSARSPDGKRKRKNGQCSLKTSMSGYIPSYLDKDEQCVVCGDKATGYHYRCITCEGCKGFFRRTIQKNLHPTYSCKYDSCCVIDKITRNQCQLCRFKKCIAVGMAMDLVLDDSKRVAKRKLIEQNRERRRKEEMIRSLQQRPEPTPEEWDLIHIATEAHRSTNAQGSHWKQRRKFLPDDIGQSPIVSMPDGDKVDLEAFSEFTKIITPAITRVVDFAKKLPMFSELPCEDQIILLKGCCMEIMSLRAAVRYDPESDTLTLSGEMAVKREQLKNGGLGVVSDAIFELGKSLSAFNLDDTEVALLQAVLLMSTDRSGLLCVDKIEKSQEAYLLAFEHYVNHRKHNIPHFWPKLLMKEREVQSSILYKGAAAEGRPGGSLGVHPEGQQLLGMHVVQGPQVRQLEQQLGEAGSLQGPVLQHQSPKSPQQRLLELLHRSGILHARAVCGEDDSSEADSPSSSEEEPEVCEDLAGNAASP
Summary of the method: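 In this biochemical format, receptor protein is dosed with chemical and read after 1 hour via AlphaLISA. Decreases from the DMSO baseline indicate antagonist activity; screening used 25 uM in duplicate before concentration-response confirmation.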

[5] = target: human Adenosine Transporter (Adot), SLC29A1 (gene 2030) (UniProt Q99808); assay: NVS_TR_hAdoT: NovaScreen (NVS) Transporter Assay for human Adenosine Transporter (Adot) (AID 2283368)
human Adenosine Transporter (Adot), SLC29A1 (gene 2030), sequence (Q99808 whole entry, looked up): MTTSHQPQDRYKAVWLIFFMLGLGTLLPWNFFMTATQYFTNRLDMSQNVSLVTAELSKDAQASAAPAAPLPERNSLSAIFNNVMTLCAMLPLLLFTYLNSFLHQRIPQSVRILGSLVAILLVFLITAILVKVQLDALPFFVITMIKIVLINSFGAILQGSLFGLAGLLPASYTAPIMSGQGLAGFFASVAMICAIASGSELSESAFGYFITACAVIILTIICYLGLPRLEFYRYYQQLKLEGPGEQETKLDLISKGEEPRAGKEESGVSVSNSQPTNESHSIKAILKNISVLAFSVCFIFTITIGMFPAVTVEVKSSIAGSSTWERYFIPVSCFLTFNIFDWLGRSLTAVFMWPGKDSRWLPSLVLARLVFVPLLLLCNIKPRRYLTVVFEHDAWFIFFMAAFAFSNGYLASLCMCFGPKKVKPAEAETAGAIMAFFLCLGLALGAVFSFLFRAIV
Summary of the method: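 U937-derived membranes, cell-free radioligand binding, filter scintillation 1 h after dosing. 25 uM duplicate screen; hits (e.g. 30% inhibition) run in concentration-response up to 50 uM; loss of signal versus DMSO.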

[6] = target: Peroxisome proliferator-activated receptor gamma (Homo sapiens) (UniProt P37231); assay: NVS_NR_hPPARg: NovaScreen (NVS) Nuclear Receptor Binding Assay for human Peroxisome Proliferator-activated Receptor gamma (PPARg) (AID 2283370)
Peroxisome proliferator-activated receptor gamma (Homo sapiens), sequence (P37231 whole entry, looked up): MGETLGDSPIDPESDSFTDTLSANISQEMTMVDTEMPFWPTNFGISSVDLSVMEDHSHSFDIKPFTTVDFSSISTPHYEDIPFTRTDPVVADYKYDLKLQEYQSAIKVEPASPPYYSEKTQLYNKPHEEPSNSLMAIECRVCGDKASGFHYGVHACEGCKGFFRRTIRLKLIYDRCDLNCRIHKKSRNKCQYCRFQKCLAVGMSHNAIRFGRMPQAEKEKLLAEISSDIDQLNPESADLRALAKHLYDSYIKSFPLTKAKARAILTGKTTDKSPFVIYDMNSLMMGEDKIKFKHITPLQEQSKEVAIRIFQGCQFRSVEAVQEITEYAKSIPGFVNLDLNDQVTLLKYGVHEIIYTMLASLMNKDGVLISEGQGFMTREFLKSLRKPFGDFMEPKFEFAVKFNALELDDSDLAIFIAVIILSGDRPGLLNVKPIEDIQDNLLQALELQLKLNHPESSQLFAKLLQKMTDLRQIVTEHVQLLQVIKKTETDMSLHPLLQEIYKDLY
Summary of the method: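 Extracted receptor protein, cell-free; compound incubated 2 h then fluorescence polarization read. Baseline: DMSO. Actives from 25 uM duplicate screen re-run across concentrations.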

[7] = target: rat Androgen Receptor (AR), Ar (gene 24208) (UniProt P15207); assay: NVS_NR_rAR: NovaScreen (NVS) Nuclear Receptor Binding Assay for rat Androgen Receptor (AR) (AID 2283366)
rat Androgen Receptor (AR), Ar (gene 24208), sequence (P15207 whole entry, looked up): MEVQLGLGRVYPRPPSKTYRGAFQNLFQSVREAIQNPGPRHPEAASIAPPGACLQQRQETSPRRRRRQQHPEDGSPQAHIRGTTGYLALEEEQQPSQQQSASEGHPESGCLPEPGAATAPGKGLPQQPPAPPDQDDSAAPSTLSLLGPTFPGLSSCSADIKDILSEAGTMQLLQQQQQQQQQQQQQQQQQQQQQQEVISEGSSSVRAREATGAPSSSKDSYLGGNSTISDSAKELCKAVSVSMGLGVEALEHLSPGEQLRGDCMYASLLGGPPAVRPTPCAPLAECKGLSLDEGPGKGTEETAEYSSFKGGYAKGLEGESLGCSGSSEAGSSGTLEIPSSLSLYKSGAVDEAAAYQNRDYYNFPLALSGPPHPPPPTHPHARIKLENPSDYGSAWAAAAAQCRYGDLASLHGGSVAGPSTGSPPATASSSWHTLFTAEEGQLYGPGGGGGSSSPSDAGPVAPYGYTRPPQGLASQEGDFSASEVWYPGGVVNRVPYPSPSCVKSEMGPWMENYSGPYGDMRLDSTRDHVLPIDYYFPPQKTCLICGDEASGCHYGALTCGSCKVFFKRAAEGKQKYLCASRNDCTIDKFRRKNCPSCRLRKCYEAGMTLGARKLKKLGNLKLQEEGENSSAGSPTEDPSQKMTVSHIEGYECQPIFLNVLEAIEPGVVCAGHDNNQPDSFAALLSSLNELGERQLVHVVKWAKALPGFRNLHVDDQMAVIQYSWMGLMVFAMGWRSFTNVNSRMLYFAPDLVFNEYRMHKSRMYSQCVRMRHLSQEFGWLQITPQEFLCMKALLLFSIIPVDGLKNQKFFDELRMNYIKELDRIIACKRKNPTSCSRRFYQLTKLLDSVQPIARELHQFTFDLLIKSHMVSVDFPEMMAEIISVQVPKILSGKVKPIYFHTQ
Experimental: NVS_NR_rAR is a biochemical, single-readout assay that uses extracted gene-proteins from Testosterone pre-treated rat prostate in a tissue-based cell-free assay. Measurements were taken 18 hours after chemical dosing in a 96-well plate.NVS_NR_rAR is one of one assay component(s) measured or calculated from the NVS_NR_rAR assay. It is designed to make measurements of radioligand binding, a form of binding reporter, as detected with scintillation counting signals by Filter-based radiodetection technology.Data from the assay component NVS_NR_rAR was analyzed into 1 assay endpoint. This assay endpoint, NVS_NR_rAR, was analyzed in the positive analysis fitting direction relative to DMSO as the negative control and baseline of activity. Using a type of binding reporter, loss-of-signal activity can be used to understand changes in the binding as they relate to the gene Ar. Furthermore, this assay endpoint can be referred to as a primary readout, because the performed assay has only produced 1 assay endpoint. To generalize the intended target to other relatable targets, this assay endpoint is annotated to the nuclear receptor intended target family, where the subfamily is steroidal.
Binding assays used specific radioligands (tritiated, iodinated) with non-radioactive competitive displacement ligands in agonist or antagonist protocols (as indicated) and various reference compounds and inhibitors to titrate specific binding to receptors and transporters. Most enzyme assays (CYPs, kinases, phosphatases, proteases, HDACs) used recombinant protein and specific substrates (fluorescence mostly, some colorimetric and radioactive) and inhibitors, followed by a biochemical separation of substrate and product. All assays for the biochemical HTS were initially run in duplicate at a single concentration (10 uM for CYP450 assays and 25 uM for all others). […] Each assay was run with positive and negative controls, and concurrent controls on every plate. The follow-up (secondary) screen tested active chemical-pairs in concentration series, as well as a few additional assays not tested in the primary screen, some selected negative inactives, and several cases re-run in the concentration series for confirmatory purposes.

[8] = target: Glucocorticoid receptor (Homo sapiens) (UniProt P04150); assay: NVS_NR_hGR: NovaScreen (NVS) Nuclear Receptor Binding Assay for human Glucocorticoid Receptor (GR) (AID 2283363)
Glucocorticoid receptor (Homo sapiens), sequence (P04150 whole entry, looked up): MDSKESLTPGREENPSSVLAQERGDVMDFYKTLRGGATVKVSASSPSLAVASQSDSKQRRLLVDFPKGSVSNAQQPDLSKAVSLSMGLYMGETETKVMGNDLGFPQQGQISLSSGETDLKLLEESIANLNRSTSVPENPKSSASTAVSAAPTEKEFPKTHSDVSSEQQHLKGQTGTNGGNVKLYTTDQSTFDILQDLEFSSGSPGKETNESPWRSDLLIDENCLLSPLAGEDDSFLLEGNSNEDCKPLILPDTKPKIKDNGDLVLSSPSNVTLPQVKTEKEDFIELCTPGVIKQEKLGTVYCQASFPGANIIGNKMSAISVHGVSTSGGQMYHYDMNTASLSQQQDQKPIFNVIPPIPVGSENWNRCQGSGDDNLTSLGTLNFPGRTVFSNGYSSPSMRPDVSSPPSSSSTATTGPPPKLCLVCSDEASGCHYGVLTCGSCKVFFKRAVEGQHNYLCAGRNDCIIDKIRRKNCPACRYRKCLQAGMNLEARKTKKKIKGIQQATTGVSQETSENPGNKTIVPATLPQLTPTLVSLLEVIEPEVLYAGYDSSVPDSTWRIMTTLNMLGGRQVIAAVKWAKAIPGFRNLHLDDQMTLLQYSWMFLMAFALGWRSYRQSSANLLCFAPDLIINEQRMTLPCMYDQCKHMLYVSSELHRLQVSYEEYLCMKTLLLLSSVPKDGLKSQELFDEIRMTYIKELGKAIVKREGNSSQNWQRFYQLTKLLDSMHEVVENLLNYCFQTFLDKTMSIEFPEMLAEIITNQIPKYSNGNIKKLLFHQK
Summary of the method: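 Cell-free radioligand binding with extracted receptor protein, read by filter-based scintillation counting 16 hours after dosing. Loss of specific signal versus DMSO baseline was scored. Primary screen ran in duplicate at 25 uM; actives were followed up in concentration series.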

[9] = test system: guinea pig Dopamine Transporter (DAT), gene 100714898; assay: NVS_TR_gDAT: NovaScreen (NVS) Transporter Assay for guinea pig Dopamine Transporter (DAT) (AID 2283369);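 note: active compounds lower bound radioligand signal relative to DMSO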
Summary of the method: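 Primary pass: duplicate wells at 25 uM, threshold e.g. 30% inhibition. Follow-up: singleton concentration-response, highest 50 uM. Radioligand binding on guinea pig striatal membranes, 2 h, filtration scintillation detection.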

[10] = target: human Serotonin Transporter (SERT), SLC6A4 (gene 6532) (UniProt P31645); assay: NVS_TR_hSERT: NovaScreen (NVS) Transporter Assay for human Serotonin Transporter (SERT) (AID 2283372)
human Serotonin Transporter (SERT), SLC6A4 (gene 6532), sequence (P31645 whole entry, looked up): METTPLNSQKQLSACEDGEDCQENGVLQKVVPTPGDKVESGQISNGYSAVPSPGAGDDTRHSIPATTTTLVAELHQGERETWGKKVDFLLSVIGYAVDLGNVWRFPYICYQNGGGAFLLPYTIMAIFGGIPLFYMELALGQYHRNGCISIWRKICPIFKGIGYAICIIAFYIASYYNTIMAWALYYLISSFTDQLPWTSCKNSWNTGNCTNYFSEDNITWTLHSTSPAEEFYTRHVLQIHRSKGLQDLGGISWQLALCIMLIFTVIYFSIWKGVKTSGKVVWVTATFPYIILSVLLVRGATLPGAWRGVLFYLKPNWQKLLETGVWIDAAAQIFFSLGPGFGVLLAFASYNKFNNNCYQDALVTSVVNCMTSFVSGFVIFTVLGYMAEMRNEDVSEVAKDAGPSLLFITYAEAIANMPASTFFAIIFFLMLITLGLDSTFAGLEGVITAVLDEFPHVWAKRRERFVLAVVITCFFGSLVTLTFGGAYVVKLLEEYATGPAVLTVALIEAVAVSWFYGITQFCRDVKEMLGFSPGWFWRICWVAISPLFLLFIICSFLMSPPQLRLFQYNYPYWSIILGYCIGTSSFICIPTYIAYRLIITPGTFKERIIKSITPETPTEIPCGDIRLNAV
Summary of the method: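 Radioligand binding to native SERT in human platelet membranes, read by filter-based scintillation counting 1 h after dosing. Primary screen in duplicate at 25 uM; actives followed up in concentration series; loss of signal versus DMSO baseline.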

## C[C@]12C[C@H](O)[C@H]3[C@@H](CCC4=CC(=O)CC[C@@]43C)[C@@H]1CC[C@@H]2C(=O)CO
[1]
  outcome: inactive
[2]
  outcome: inactive
[3]
  AC50: 25 µM (active)

## S=C(S)NCCNC(=S)S.[Mn+2].[S-]C([S-])=NCCN=C([S-])[S-].[Zn+2]
[4]
  AC50: 7.34 µM (active)
[2]
  AC50: 5.33 µM (active) and 1.52 µM (active)
[3]
  outcome: inactive
[5]
  outcome: inactive
[6]
  outcome: inactive

## C#C[C@]1(O)CC[C@H]2[C@@H]3CCC4=CC(=O)CC[C@@H]4[C@H]3CC[C@@]21CC
[2]
  outcome: inactive
[6]
  outcome: inactive

## CCCCOCCOCCOCc1cc2c(cc1CCC)OCO2
[7]
  outcome: inactive
[6]
  outcome: inactive

## CC1(C)C(C=C(Cl)Cl)C1C(=O)OCc1cccc(Oc2ccccc2)c1 (stereo unspecified)
[8]
  outcome: inactive
[7]
  outcome: inactive

## CC(=O)S[C@@H]1CC2=CC(=O)CC[C@]2(C)[C@H]2CC[C@@]3(C)[C@@H](CC[C@@]34CCC(=O)O4)[C@H]12
[4]
  outcome: inactive
[2]
  AC50: 25 µM (active)
  outcome: inactive
[6]
  outcome: inactive

## C=CCOC(Cn1ccnc1)c1ccc(Cl)cc1Cl (stereo unspecified)
[8]
  AC50: 15.4 µM (active)
[3]
  AC50: 4.62 µM (active)
[9]
  AC50: 14.3 µM (active)
[6]
  outcome: inactive

## CC(C)(c1ccc(O)cc1)c1ccc(O)cc1
[2]
  AC50: 8.08 µM (active) and 10.9 µM (active)
  outcome: inactive
[7]
  AC50: 16.1 µM (active) [middle of 4 runs]
[3]
  AC50: 8.43 µM (active)
  outcome: inactive
[9]
  AC50: 8.77 µM (active) and 25.4 µM (active) and 11.6 µM (active)
[6]
  outcome: inactive

## O=C(c1ccccc1)C1CCCCC1
[2]
  outcome: inactive
[7]
  AC50: 6.52 µM (active)
  outcome: inactive
[9]
  outcome: inactive
[6]
  outcome: inactive

## COC(=O)c1ccccc1C(=O)O
[8]
  AC50: 5.83 µM (active)
[6]
  outcome: inactive

## CCCCC(CC)CN1C(=O)C2C3C=CC(C3)C2C1=O (stereo unspecified)
[8]
  AC50: 25 µM (active)
[6]
  outcome: inactive

## S=C([S-])NCCNC(=S)[S-].[Mn+2]
[8]
  AC50: 10.1 µM (active)
[3]
  outcome: inactive

## COC(=O)CSc1cc(N=c2sc(=O)n3n2CCCC3)c(F)cc1Cl
[7]
  outcome: inactive

## O=C(c1ccc(O)cc1O)c1ccc(O)cc1O
[1]
  AC50: 25 µM (active) and 33.4 µM (active)
  outcome: inactive
[8]
  AC50: 9.33 µM (active) and 8.91 µM (active) and 10.9 µM (active)
[7]
  AC50: 7.84 µM (active) [middle of 4 runs]
[6]
  AC50: 40.4 µM (active)
  outcome: inactive

## C[C@]12CC[C@@H]3c4ccc(O)cc4C[C@@H](CCCCCCCCCS(=O)CCCC(F)(F)C(F)(F)F)[C@H]3[C@@H]1CC[C@@H]2O (stereo partly specified)
[8]
  AC50: 13.1 µM (active)
  outcome: inactive
[2]
  outcome: inactive
[7]
  outcome: inactive
[5]
  AC50: 9.12 µM (active)
[6]
  outcome: inactive

## CC(C)CCCCCCc1ccc(O)cc1
[8]
  AC50: 7.09 µM (active) and 16.2 µM (active) and 15.9 µM (active)
[6]
  outcome: inactive

## CCCN(CCC)C(=O)SCC
[4]
  outcome: inactive
[8]
  AC50: 7.09 µM (active)
[7]
  outcome: inactive
[6]
  outcome: inactive

## CSC(=O)c1cccc2nnsc12
[8]
  outcome: inactive

## Oc1ccc(C(c2ccc(O)cc2)C(Cl)(Cl)Cl)cc1
[4]
  outcome: inactive
[8]
  AC50: 1.01 µM (active)
[9]
  AC50: 2 µM (active)
[6]
  outcome: inactive

## N[C@@H](Cc1cc(I)c(Oc2ccc(O)c(I)c2)c(I)c1)C(=O)O
[2]
  outcome: inactive
[6]
  AC50: 32.3 µM (active)
  outcome: inactive

## COCCO
[2]
  AC50: 3.84 µM (active)

## CCCCC(CC)COC(=O)c1ccccc1C(=O)O (stereo unspecified)
[4]
  outcome: inactive
[8]
  AC50: 7.38 µM (active)

## COc1c(Cl)ccc(Cl)c1C(=O)O
[10]
  outcome: inactive
